Screening results as filed in PubChem BioAssay.
Most compounds without a hit are left out; they make up all but 4.7% or so of the library.
CCHF vOTU inh: CCHFV vOTU protease inhibition; inhibition, % at 11.5 µM; Pep-AMC fluorescence; actives 0.55% (n = 370,000); further: 0% = vehicle wells with enzyme and 100% = no enzyme wells
VHR inh abs: blocks human VHR1 dual specificity phosphatase; AID 1654; recombinant VHR phosphatase, pNPP absorbance; inhibition, % at 13.3 µM; actives 0.52% (n = 290,000); in the data active means inhibition above about 50%
Target sequence (P51452 whole entry, looked up): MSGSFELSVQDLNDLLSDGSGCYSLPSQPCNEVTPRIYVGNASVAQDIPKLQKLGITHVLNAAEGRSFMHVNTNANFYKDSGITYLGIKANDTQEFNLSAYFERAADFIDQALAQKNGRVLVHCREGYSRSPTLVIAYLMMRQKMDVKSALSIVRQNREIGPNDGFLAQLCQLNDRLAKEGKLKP
SARS 3CLpro inh: SARS-CoV 3CLpro protease inhibition | P0C6X7 | recombinant SARS-CoV 3CLpro, quenched FRET peptide cleavage | inhibition, % at 6 µM | actives 0.14% (n = 290,000) | AID 1706; in the data active means inhibition above about 12%
Mtb FBA inh: inhibitors of M. tuberculosis fructose-bisphosphate aldolase; P9WQA3; purified M. tuberculosis FBA, fluorescence read-out; inhibition, % at 1 µM; actives 2.3% (n = 360,000); in the data active means inhibition above about 27%;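 further: 0% = vehicle and 100% = reference inhibitor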
Target sequence (P9WQA3 whole entry, looked up): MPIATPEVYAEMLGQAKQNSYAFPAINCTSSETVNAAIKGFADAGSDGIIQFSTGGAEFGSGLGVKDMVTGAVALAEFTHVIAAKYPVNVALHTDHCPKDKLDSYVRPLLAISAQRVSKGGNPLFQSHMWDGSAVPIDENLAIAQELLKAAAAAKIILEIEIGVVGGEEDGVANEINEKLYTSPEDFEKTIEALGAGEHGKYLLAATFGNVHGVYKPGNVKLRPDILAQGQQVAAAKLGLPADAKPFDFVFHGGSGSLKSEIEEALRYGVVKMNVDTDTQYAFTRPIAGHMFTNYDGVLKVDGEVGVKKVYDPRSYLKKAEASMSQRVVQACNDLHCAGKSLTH
RecA splice inh: blocks M. tuberculosis RecA intein splicing; P9WHJ3; cell-free RecA intein splicing, fluorescence; inhibition, % (test concentration not listed); actives 0.75% (n = 290,000); AID 2221; in the data active means inhibition above about 30%;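 further: 0% = vehicle wells and 100% = reference inhibitor control wells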
GDH-TPI counter-1: inhibits GDH-TPI coupling enzymes, artifact for Mtb FBA screen; actives 1.2% (n = 360,000); GDH-TPI coupled enzyme counterscreen, NADH absorbance; inhibition, % at 4.8 µM;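 further: 0% = DMSO wells and 100% = wells lacking the enzyme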
Mtb FBA confirm: confirmation of M. tuberculosis fructose-bisphosphate aldolase inhibitors; inhibition, % at 1 µM; actives 78% (n = 5,600); shares compounds with Mtb FBA inh; purified M. tuberculosis FBA, fluorescence read-out; in the data active means inhibition above about 27%;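 further: 0% = vehicle wells and 100% = reference inhibitor wells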
GDH-TPI counter-2: counter-screen for M. tuberculosis FBA inhibitors: GDH-TPI coupled enzyme inhibition; shares compounds with Mtb FBA inh; GDH-TPI coupled enzyme counterscreen, fluorescence; inhibition, % at 1 µM; actives 81% (n = 5,600); AID 652141; in the data active means inhibition above about 10%
Starred values were filed as active, the others as inactive. Unless noted, no stated cut-off is given here; in the data, active means inhibition above about 30%; inactive means the rest.

`O=C(NCC1COc2ccccc2O1)C1CCN(S(=O)(=O)c2ccc(Cl)cc2)CC1` (stereo unspecified) gave CCHF vOTU inh -4, Mtb FBA inh -2 and GDH-TPI counter-1 5.
COCc1cc(C)nc(NC2CC(C)(C)NC(C)(C)C2)c1C#N was read as CCHF vOTU inh -55, VHR inh abs 10, SARS 3CLpro inh -2, Mtb FBA inh 62*, RecA splice inh 2, GDH-TPI counter-1 7, Mtb FBA confirm 83* and GDH-TPI counter-2 78*.
`CN(C(=O)OC(C)(C)C)c1ccc(-c2nc3ccccc3s2)cc1` gave CCHF vOTU inh -16, Mtb FBA inh 45*, RecA splice inh 4, GDH-TPI counter-1 18, Mtb FBA confirm active and GDH-TPI counter-2 active.
COC(=O)[C@]12C[C@H](CC(=O)NCC3CCCCC3)C(=O)N(Cc3ccc4c(c3)OCO4)C1=C[C@H](C(C)C)O[C@@H]2C1CC1 was read as CCHF vOTU inh 18.
Screening CCOc1c2ccc(C(=O)NCc3cc(C(F)(F)F)cc(C(F)(F)F)c3)cc2nn1C returned CCHF vOTU inh -12, VHR inh abs 30, SARS 3CLpro inh 1, Mtb FBA inh 57*, RecA splice inh -33, GDH-TPI counter-1 9, Mtb FBA confirm 60* and GDH-TPI counter-2 44*.
For COc1ccc(-c2nnc(SCC(=O)NN=C/C=C\c3ccco3)n2-c2ccc(OC)cc2)cc1 the results were CCHF vOTU inh 8.
COc1ccccc1CNC(=O)CSc1cc(=O)n(C)c2ccccc12 was read as CCHF vOTU inh -2, VHR inh abs -5, SARS 3CLpro inh 1, Mtb FBA inh 1, RecA splice inh -1 and GDH-TPI counter-1 2.
For Cc1ccc(S(=O)(=O)N(C)C)cc1NC(=O)C1CCCCN1S(=O)(=O)c1ccccc1 (stereo unspecified) the results were CCHF vOTU inh 4, Mtb FBA inh 106*, GDH-TPI counter-1 3, Mtb FBA confirm 132* and GDH-TPI counter-2 108*.
CC(C)c1cc(NCCCN2CCOCC2)n2c(nc3ccccc32)c1C#N was read as CCHF vOTU inh -28, VHR inh abs 8, SARS 3CLpro inh 2, Mtb FBA inh 51*, RecA splice inh -40, GDH-TPI counter-1 6, Mtb FBA confirm 169* and GDH-TPI counter-2 129*.
Screening CC(C)(C)OC(=O)C[C@H]1C/C=C\C[C@@H](CC(=O)N[C@H](CO)Cc2ccccc2)C(=O)NC[C@H](c2ccccc2)OC1=O returned CCHF vOTU inh 15, Mtb FBA inh 1 and GDH-TPI counter-1 -12.
Screening Cc1ccc2c(c1)CO[C@]21O[C@H](CCO)C[C@H](O)[C@H]1O returned CCHF vOTU inh 3, Mtb FBA inh 3 and GDH-TPI counter-1 18.
COc1ccc(OC)c(/C=N/NC(=O)CC2C(=O)NN=C2C)c1 (stereo unspecified) was read as CCHF vOTU inh -90, VHR inh abs -15, SARS 3CLpro inh 0, Mtb FBA inh 68*, RecA splice inh -1, GDH-TPI counter-1 15, Mtb FBA confirm 42* and GDH-TPI counter-2 38*.
`Cc1nc2ccc(C(=O)N3CCN(C(=O)OCc4ccccc4)CC3)cc2n1C1CCCC1` gave CCHF vOTU inh 5.
`CC1Cc2ccccc2N1C(=O)COC(=O)c1ccccc1NCCO` (stereo unspecified) gave CCHF vOTU inh -82, Mtb FBA inh 109*, RecA splice inh -6, GDH-TPI counter-1 16, Mtb FBA confirm 80* and GDH-TPI counter-2 67*.
For Cc1cc(NC(=O)CS(=O)c2cn(Cc3cccc(Cl)c3)c3ccccc23)no1 (stereo unspecified) the results were CCHF vOTU inh 6, Mtb FBA inh -4 and GDH-TPI counter-1 -2.
`Cc1cc(C)n2c(Br)c(CN3CCCC(C)C3)nc2n1` (stereo unspecified) gave CCHF vOTU inh -19, VHR inh abs 18, SARS 3CLpro inh 0, Mtb FBA inh 35*, GDH-TPI counter-1 -7, Mtb FBA confirm 77* and GDH-TPI counter-2 58*.
Screening Cn1c(=O)c2cc(NC(=O)Cc3ccccc3F)ccc2n1-c1ccc(C(C)(C)C)cc1 returned CCHF vOTU inh -15, Mtb FBA inh 27 and GDH-TPI counter-1 11.
For O=C(NC1CCCCC1)c1cc(S(=O)(=O)N2CCCC2)ccc1Cl the results were CCHF vOTU inh 22, VHR inh abs 36, SARS 3CLpro inh -2, Mtb FBA inh 104*, RecA splice inh -1, GDH-TPI counter-1 0, Mtb FBA confirm 77* and GDH-TPI counter-2 58*.
`NC(=S)Nc1cccc2cccnc12` gave CCHF vOTU inh -6, VHR inh abs 33, SARS 3CLpro inh -3, Mtb FBA inh 1, RecA splice inh -1 and GDH-TPI counter-1 -3.
CCOCCNC(=O)c1ccc2c3c(cccc13)CC2 was read as CCHF vOTU inh -13, VHR inh abs 22, SARS 3CLpro inh -2, Mtb FBA inh 81*, RecA splice inh -1, GDH-TPI counter-1 1, Mtb FBA confirm 47* and GDH-TPI counter-2 36*.
`Cc1ccc(Oc2ncc(CN3CCOCC3)s2)cc1` gave CCHF vOTU inh 4, VHR inh abs 41, SARS 3CLpro inh 0, Mtb FBA inh 38*, RecA splice inh -6, GDH-TPI counter-1 -5, Mtb FBA confirm 50* and GDH-TPI counter-2 44*.
`Cc1ccc(S(=O)(=O)N2CCC(C(=O)NNC(=O)c3ccccc3O)CC2)cc1C` gave CCHF vOTU inh 12, Mtb FBA inh 30*, RecA splice inh -3, GDH-TPI counter-1 -4, Mtb FBA confirm active and GDH-TPI counter-2 active.
For Cc1cccc(C2Nc3ccccc3C(=O)N2c2ccc(F)cc2)n1 (stereo unspecified) the results were CCHF vOTU inh -50, VHR inh abs -9, SARS 3CLpro inh 1, Mtb FBA inh 49*, RecA splice inh -3, GDH-TPI counter-1 10, Mtb FBA confirm 4 and GDH-TPI counter-2 -3.
Screening Cc1cc(C)nc(SCc2nc3nc(C)cc(C)n3c2Br)n1 returned CCHF vOTU inh -13, VHR inh abs 11, SARS 3CLpro inh 0, Mtb FBA inh 30*, RecA splice inh 0, GDH-TPI counter-1 -4, Mtb FBA confirm 36* and GDH-TPI counter-2 22*.
Screening C=CCOc1cccc(C(=O)/C=C2/C(=O)Nc3ccccc32)c1 returned CCHF vOTU inh 4, VHR inh abs 21, SARS 3CLpro inh -1, Mtb FBA inh 0, RecA splice inh 4 and GDH-TPI counter-1 4.
